Source: PubChem (NMMLSC)
Most compounds without a hit are left out; they make up all but 2.5% or so of the library.
MEKK2 mut-MEK5 – signal of MEK5 binding to mutant human MEKK2 PB1 domain | bead flow cytometry, Alexa488-MEK5 binding to MEKK2 mutant | percent response, % at 10 µM | 0.35% of 290,000 active; in the data active means percent response above about 24%, passing the limit was not always enough
MEKK2 WT-MEK5 – raises or lowers MEK5 binding to wildtype human MEKK2 PB1 domain; Q9Y2U5; bead flow cytometry, Alexa488-MEK5 binding to MEKK2 WT; actives lie on both sides; binding response (% of control), % at 10 µM; 1.1% of 290,000 active; AID 1531; in the data active means binding response below about 67% or above about 130%
GRK2 inh – inhibitors of human GRK2 displacing RNA aptamer | bead flow cytometry, FAM-aptamer displacement from GRK2 | inhibition of aptamer binding, % at 10 µM | 0.59% of 330,000 active;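 active means inhibition of aptamer binding above 40%, roughly 3 SD of noise, on plates passing a quality check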;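 further: median bead fluorescence of bound FAM aptamer so fluorescent compounds give negative values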
Target sequence (P25098 whole entry, looked up): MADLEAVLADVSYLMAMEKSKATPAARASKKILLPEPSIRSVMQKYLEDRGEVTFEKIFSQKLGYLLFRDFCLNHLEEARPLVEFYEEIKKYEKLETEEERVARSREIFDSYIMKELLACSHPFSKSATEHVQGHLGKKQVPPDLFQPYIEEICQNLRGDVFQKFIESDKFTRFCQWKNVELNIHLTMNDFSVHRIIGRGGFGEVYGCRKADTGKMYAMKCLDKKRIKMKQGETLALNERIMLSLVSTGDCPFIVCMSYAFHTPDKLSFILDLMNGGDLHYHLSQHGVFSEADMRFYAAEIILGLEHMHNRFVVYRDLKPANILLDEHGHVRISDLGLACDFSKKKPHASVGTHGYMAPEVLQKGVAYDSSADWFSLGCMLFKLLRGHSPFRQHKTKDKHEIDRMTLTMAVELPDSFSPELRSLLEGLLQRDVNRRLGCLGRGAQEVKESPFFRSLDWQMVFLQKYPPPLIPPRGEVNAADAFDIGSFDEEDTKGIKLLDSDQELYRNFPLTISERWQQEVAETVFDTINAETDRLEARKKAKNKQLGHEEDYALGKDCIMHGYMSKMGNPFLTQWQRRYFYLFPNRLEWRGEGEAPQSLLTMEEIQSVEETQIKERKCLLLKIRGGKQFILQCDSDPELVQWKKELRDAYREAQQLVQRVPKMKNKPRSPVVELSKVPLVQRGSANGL
MEKK3 PB1 HTS – MEKK3-MEK5 PB1 interaction, increase or decrease | bead-based flow cytometry, Alexa488-MEK5 binding to MEKK3; actives lie on both sides; 0 = blocked by unlabeled MEK5, 100 = vehicle | Q99759 | 1.4% of 290,000 active | binding response (% of control), % at 10 µM;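 active means binding response more than 3 SD above or below the average of its plate-row segment, actives on both sides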;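 further: Alexa488 bead fluorescence after subtracting the streptavidin-only scavenger bead signal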
MEKK2wt confirm – raises or lowers MEK5 binding to wildtype human MEKK2, retest; shares compounds with MEKK3 PB1 HTS; bead flow cytometry, Alexa488-MEK5 binding to MEKK2 WT; actives lie on both sides; binding response (% of control), % at 10 µM; 2.4% of 5,900 active; AID 1892; in the data active means binding response below about 16% or above about 210%; inactive means in between
MEKK2mut confirm – signal of MEK5 binding to mutant human MEKK2, retest. shares compounds with MEKK3 PB1 HTS. bead flow cytometry, Alexa488-MEK5 binding to MEKK2 mutant. percent response, % at 10 µM. 2% of 5,900 active. AID 1893; in the data active means percent response mostly above about 71%, no sharp cut-off; inactive means mostly below about 38%;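 further: higher means compound restores mutant binding toward wildtype level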
MEKK3 confirm – confirmation of inhibitors of MEK5 binding to human MEKK3. bead flow cytometry, Alexa488-MEK5 binding to MEKK3; stronger effect = lower value. binding response (% of control), % at 10 µM. AID 1894. 1.8% of 5,900 active. shares compounds with MEKK3 PB1 HTS;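 active means binding response below 72% of control, or above a set upper limit, though filed actives all read lower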;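 further: 100% = DMSO only wells and 0% = binding blocked by excess unlabeled MEK5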
Starred values were filed as active, the others as inactive; / = no result shown; [ ] = another dose, or the depositor's remark.

SMILES	MEKK2 mut-MEK5	MEKK2 WT-MEK5	GRK2 inh	MEKK3 PB1 HTS	MEKK2wt confirm	MEKK2mut confirm	MEKK3 confirm
CC(C)C[C@H](NC(=O)c1nc[nH]c1C(=O)NC1CCN(C(=O)OC(C)(C)C)CC1)C(=O)OC(C)(C)C	-5	98	/	92	/	/	/
CN(C)c1nnnn1-c1ccc(Oc2ncc(C(F)(F)F)cc2Cl)cc1	-1	100	14	100	/	/	/
Cc1ccc(SCc2ccc(C(=O)NCc3ccncc3)cc2)cc1	-6	85	0	82*[inhibitor]	101	-2	100
COc1nc(C)nc2c1ccc1ccccc12	2	104	3	136*	98	-4	104
COc1ccc(C2CC2C(C)=O)cc1 (stereo not drawn)	5	121	1	134*	98	0	102
Cc1ccc(CCN2CC(C(=O)NCCCN3CCCCCC3)CC2=O)cc1 (stereo not drawn)	21	138*	0	95	119	5	100
COc1ccc(C(=O)NCC(=O)OCC(=O)NCCC2=CCCCC2)cc1	-3	96	0	100	/	/	/
COc1ccc(C2c3ccc4ccccc4c3Oc3ncn(CCCN(C)C)c(=N)c32)cc1 (stereo not drawn)	51*	202*	0	111	198	55	100
COC(=O)CC1C(=O)NCCN1C(=O)Nc1ccc(Cl)cc1 (stereo not drawn)	-38	2.0*[inhibitor]	0	95	97	1	107
CN(C)CCCN(C(=O)CCc1ccccc1)c1nc2ccc(Cl)cc2s1	43	164*	0	114	184	51	111
N#CCCN(Cc1ccncc1)C(=S)NC1CC2C=CC1C2 (stereo not drawn)	-53	55	0	47*[inhibitor]	103	3	102
O=C(CC1C[C@H](C(=O)N2CCOCC2)[C@@]2(CCC3CCCC3)c3[nH]c4ccccc4c3CCN2C1=O)NCC12CC3CC(CC(C3)C1)C2 (stereo partly drawn)	/	/	6	/	/	/	/
C#CCOCCOCCOCCNc1nc(N2CCN(C(=O)[C@H](CCCCN)n3cc([C@@H](N)CC(C)C)nn3)CC2)nc(N2CCN(C(=O)[C@H](Cc3cc4ccccc4[nH]3)n3cc([C@@H](N)Cc4ccc(O)cc4)nn3)CC2)n1	60*	187*	/	113	232*	89*	110
CCCN1C2CCCC1CC(NC(=O)c1cc(OC)cc(OC)c1)C2 (stereo not drawn)	0	100	1	95	/	/	/
Cc1[nH]n(-c2ccc([N+](=O)[O-])cc2)c(=O)c1C=NCCc1c(C)[nH]c2ccccc12	0	107	0	133*	91	-7	86
NCCSc1c(-c2ccccc2)[nH]c2ccccc12	25*	146*	0	118	141	35	109
CCS(=O)(=O)N1N=C(c2ccc(NS(C)(=O)=O)cc2)CC1c1ccccc1 (stereo not drawn)	/	/	0	32*[inhibitor]	76	-9	74
Cc1cccc(CCNC(=O)c2cc(S(=O)(=O)N3CCCCC3)c[nH]2)c1	0	95	1	97	/	/	/
O=C(O)C1CC=CCC1C(=O)Nc1ccc(Oc2ccc(Cl)cc2)cc1 (stereo not drawn)	-4	91	7	93	/	/	/
COc1ccc(OCC(=O)Nc2ccc(N3CCN(Cc4ccccc4F)CC3)cc2)cc1	7	105	0	105	/	/	/
COc1ccc(CNC(=O)CCS(=O)(=O)Cc2cccc(Cl)c2)c(OC)c1	-1	102	0	99	/	/	/
C/C(CCc1ccccc1)=N\NC(=O)C(=O)Nc1cccc(Cl)c1	-9	83	0	89	/	/	/
Nc1ccc(N)c(C(=O)O)c1	-58	25*[inhibitor]	88*	47*[inhibitor]	57	-20	57*
N#C/C(=C\c1ccc(N2CCOCC2)cc1)c1ccccc1	0	100	0	137*	102	2	101
O=C1CSc2ccc(S(=O)(=O)NCc3ccccc3Cl)cc2N1	-1	104	3	107	/	/	/
SMILES	MEKK2 mut-MEK5	MEKK2 WT-MEK5	GRK2 inh	MEKK3 PB1 HTS	MEKK2wt confirm	MEKK2mut confirm	MEKK3 confirm
CCOc1ccc(NC(=S)N(CCCN2CCCC2)Cc2cccn2Cc2ccc(Cl)cc2)cc1	3	186*	0	110	147	21	105
Cc1cccc2c(C(=O)O)c3cccc(C)c3nc12	/	/	1	/	/	/	/
CC1CCCC(C)N1C(=O)COC(=O)c1n[nH]c(=O)c2ccccc12 (stereo not drawn)	/	/	0	/	/	/	/
CCN(CC)CCOC(=O)c1ccc(N/C=C(/C#N)c2nc(-c3ccc(OC)c(OC)c3)cs2)cc1	-1	94	0	29*[inhibitor]	53	-45	15*
COc1ccc(/C=C/c2c(-c3ccc(OC)cc3)oc3ccc(-c4ccc(OC)cc4)cc23)cc1	-3	98	2	102	/	/	/
c1ccc(N2CCN(c3nc(NCc4ccco4)c4ccccc4n3)CC2)cc1	19	145*	0	106	162	39	106
O=C(NCCCCc1ccccc1)C1CCCC1	5	106	2	102	/	/	/
Cc1[nH][nH]c(=O)c1C(c1c(C)[nH][nH]c1=O)c1cn(Cc2ccccc2Cl)c2ccccc12	-2	74	/	91	/	/	/
CCC(=O)Nc1nnc(SCc2ccc(F)cc2)s1	2	3.0*[inhibitor]	0	2.0*[inhibitor]	102	2	110
CSc1nc(C)c(Oc2ccccc2)c(=O)n1C	-21	-1.0*[inhibitor]	2	-1.0*[inhibitor]	99	3	102
CCOc1ccccc1NC(=O)CC1SC(=N)N(c2ccccc2)C1=O (stereo not drawn)	0	112	2	139*	107	6	108
CC(C)(C)Nc1nc(Oc2ccc(=O)[nH]n2)nc(N2CCOCC2)n1	-2	88	0	75*[inhibitor]	104	0	101
CN(C(=O)c1cccc(NC(=O)Cc2cccc([N+](=O)[O-])c2)c1)C1CCCC1	/	/	0	/	/	/	/
CN(C)CCOc1ccc(C(C)(C)c2ccccc2)cc1	13	110	5	107	/	/	/
COC(=O)c1ccc(N2CCN(S(=O)(=O)c3ccc(Br)cc3)CC2)c([N+](=O)[O-])c1	8	124	2	129*	97	-5	94
CCNc1ccc(Br)cc(C(=O)/C=C/c2c(Cl)cccc2Cl)c1=O	2	47*[inhibitor]	17	82	80	-11	95
O=C(CSc1ncnc2ccccc12)c1cccs1	-4	80	3	63*[inhibitor]	103	1	100
O=C(C1CC(c2cccc(Br)c2)=NO1)N1CCc2ccccc2C1 (stereo not drawn)	-3	96	0	100	/	/	/
CCOc1ccccc1N(CC(=O)NC1CCCCC1)S(C)(=O)=O	-5	78	1	74*[inhibitor]	99	-2	95
COc1ccc(N2CCN(C(=O)CN3C(=O)NC4(CCCCC4C)C3=O)CC2)cc1 (stereo not drawn)	/	/	0	/	/	/	/
